Experimental data: PubChem BioAssay (EPA / NIEHS)
Several values for one entry are separate records, joined by “and”; a condition that tells them apart may be missing. Identical values can stand only once. Activity calls are given as the source filed them. The calls were made as follows: active = hit-call score of the fitted dose curve at least 0.9, where 1 is the maximum; inactive = score below 0.9.

assay: CCTE_Shafer_MEA_acute_spike_number: CCTE's Neural Acute Assay for Total Number of Spikes, Shafer Lab (AID 2284008);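 as to AC50: curve fitted for decrease in spike count so AC50 reflects inhibitors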
Method: CCTE_Shafer_MEA_acute assay is conducted using Axion Biosystems 48 well microelectrode array (MEA) plates and Maestro recording system. Each well of the MEA plate contains a grid of 16 microelectrodes embedded in the culture surface. Electrically active cells, such as neurons, can be cultured over the electrodes, and electrical activity in these cells can be recorded extracellularly. The spontaneous firing of neurons is captured from each electrode on a microsecond timescale providing both temporally and spatially precise data. […] The CCTE_Shafer_MEA_acute assay uses primary cultures of rat cortical neurons. As these cultures mature over time, neural networks develop functional activity and form cohesive networks in which electrical activity can be highly coordinated. Baseline 40-minute recordings are made on days post-plating 13 or 15, followed by a secondary 40-minute recording after chemical exposure.CCTE_Shafer_MEA_acute_spike_number is a component of the CCTE_Shafer_MEA_acute assay. It measures the total number of spikes (action potential firings) in a 40-minute recording in a microelectrode array (MEA) using Axion Biosystems Maestro 768 channel amplifier with the AxIS adaptive spike detector. The recordings before and after chemical treatment are used to calculate a percent change in the spike number in each well. Data from the assay component CCTE_Shafer_MEA_acute_spike_number was analyzed into 1 assay endpoint. This assay endpoint, CCTE_Shafer_MEA_acute_spike_number, was analyzed in the negative analysis fitting direction relative to DMSO as the negative control and baseline of activity. Using a type of functional reporter, gain or loss-of-signal activity can be used to understand electrical activity.
Spontaneous activity in the cortical cultures was recorded using an Axion Biosystems Maestro 768 channel amplifier and Axion Integrated Studios (AxIS) v1.8 (or later) software. The amplifier recorded from all channels simultaneously (gain = 1200 x; sampling rate = 12.5 kHz/channel): raw signals were filtered with a Butterworth band-pass filter (300-5000 Hz), which filters out slower local field potentials leaving only fast potentials, i.e., "spikes", arising from extracellular currents associated with action potentials (Pine 2006; Wheeler and Nam 2011). On-line spike detection of filtered signals was conducted with the AxIS adaptive spike detector, using a threshold of 8x the root mean squared (rms) noise on each channel. Any electrodes with rms noise levels greater than 5 uV were grounded (e.g., no data were recorded). Once grounded, an electrode was grounded for the duration of the experiment. All recordings were conducted at 37 C. Wells were deemed usable if on the day of the exposure >/= 10 electrodes were active (defined as >/= 5 spikes/min). On DIV 13 or 15, a minimum of three wells from one cortical culture preparation were treated with each compound (0.03-40 uM). Prior to recording baseline activity, each mwMEA plate was placed in the Maestro at 37 C and allowed to sit for 20 min while firing rates stabilized. Baseline activity (40 min) was recorded before the addition of each compound. An additional 40 min of spontaneous activity was recorded in the presence of each compound. Changes in network parameters relative to baseline were assessed following compound treatment.

Row | Compound | outcome | AC50
1 | CC(Oc1ccc(Cl)cc1Cl)C(=O)O (stereo not drawn) | inactive | –
2 | COP(N)(=O)SC (stereo not drawn) | inactive | –
3 | CC(C)(C)c1ccc(CSc2cnn(C(C)(C)C)c(=O)c2Cl)cc1 | – | 0.0249 µM (active)
4 | CCCCNC(=O)OCC#CI | – | 10.2 µM (active)
5 | CCOP(=S)(OCC)SCn1c(=O)oc2cc(Cl)ccc21 | inactive | –
6 | C=CCC1=C(C)C(OC(=O)C2C(C=C(C)C)C2(C)C)CC1=O (stereo not drawn) | inactive | –
7 | CC(C)Oc1cc(-n2nc(C(C)(C)C)oc2=O)c(Cl)cc1Cl | inactive | –
8 | N#Cc1nn(-c2c(Cl)cc(C(F)(F)F)cc2Cl)c(N)c1S(=O)C(F)(F)F (stereo not drawn) | – | 10.3 µM (active) and 9.11 µM (active)
9 | CS/C(C)=N/OC(=O)N(C)SN(C)C(=O)O/N=C(\C)SC | inactive | –
10 | CCCN(CCC)c1c([N+](=O)[O-])cc(S(N)(=O)=O)cc1[N+](=O)[O-] | – | 4.91 µM (active)
11 | Cc1ccc(-c2c(Cl)nc(C#N)n2S(=O)(=O)N(C)C)cc1 | inactive | –
12 | COP(=S)(OC)Oc1nc(Cl)c(Cl)cc1Cl | inactive | –
13 | COC(=O)C(C)Oc1ccc(Oc2ccc(Cl)cc2Cl)cc1 (stereo not drawn) | inactive | –
14 | CCCC1COC(Cn2cncn2)(c2ccc(Cl)cc2Cl)O1 (stereo not drawn) | inactive | –
15 | N#CC(CCc1ccc(Cl)cc1)(Cn1cncn1)c1ccccc1 (stereo not drawn) | inactive | –
16 | C=CCC1=C(C)[C@@H](OC(=O)[C@@H]2[C@@H](C=C(C)C)C2(C)C)CC1=O | – | 4.06 µM (active)
17 | OC(c1ccc(Cl)cc1)(c1cncnc1)c1ccccc1Cl (stereo not drawn) | – | 0.792 µM (active)
18 | COC(=O)N(OC)c1ccccc1COc1ccn(-c2ccc(Cl)cc2)n1 | – | 0.0781 µM (active)
19 | Fc1ccc(Oc2ccnc3cc(Cl)cc(Cl)c23)cc1 | inactive | –
20 | CCNc1nc(Cl)nc(NC(C)C)n1 | inactive | –
21 | C#CCOS(=O)OC1CCCCC1Oc1ccc(C(C)(C)C)cc1 (stereo not drawn) | – | 9.46 µM (active)
22 | CNC(=O)ON=CC(C)(C)SC | inactive | –
23 | CON(C)C(=O)Nc1ccc(Cl)c(Cl)c1 | inactive | –
24 | COc1ccc(C(c2ccc(OC)cc2)C(Cl)(Cl)Cl)cc1 | inactive | –
25 | CC1COC(Cn2cncn2)(c2ccc(Oc3ccc(Cl)cc3)cc2Cl)O1 (stereo not drawn) | – | 3.53 µM (active)
26 | CO/C=C(/C(=O)OC)c1ccccc1Oc1cc(Oc2ccccc2C#N)ncn1 | inactive | –
27 | Cc1c(F)c(F)c(COC(=O)C2C(/C=C(\Cl)C(F)(F)F)C2(C)C)c(F)c1F (stereo not drawn) | – | 0.567 µM (active)
28 | O=C(O)c1nc(Cl)ccc1Cl | inactive | –
